The record followed here is PubChem BioAssay.

The source made the active and inactive calls.

The test system of test [1] is PRMT1 (protein arginine N-methyltransferase 1). In words: PRMT1 binders on small-molecule microarrays, primary screen, biochemical, small-molecule microarray, 635 nm fluorescence (AID 1088).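 Note: binding of Prmt1 protein to compounds spotted on small-molecule microarray slides.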 The conditions noted are these: small-molecule microarray binding, higher = more signal.
The nature of test [2]: yeast growth modulation, basal conditions, primary screen, YJM789 clinical isolate, OD600, 24 h (AID 1089).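 Note: growth of clinical yeast isolate S. cerevisiae YJM 789 seeded 1000 cells per well; test concentration not given here.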 As to conditions: S. cerevisiae YJM789 growth, higher = more signal, called active from +8 up or from −8 down.
Test [3] in a line: fission yeast growth modulation, primary screen, strain 972, OD600, 24 h, no modulator (AID 1090).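 Note: basal condition with compound alone and no growth modifier present; test concentration not given here.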 As to conditions: S. pombe 972 growth, higher = more signal, called active from +8 up or from −8 down.
A short description of test [4]: S. cerevisiae growth modulation with rapamycin, primary screen, strain BY4716, OD600, 96 h (AID 1091). Note: test concentration not given here. As to conditions: higher = more signal, called active from +8 up or from −8 down.
Test [5] deals with Torsin-1A-interacting protein 2 (Homo sapiens) (UniProt Q8NFQ8). Description: LULL1 binders on small-molecule microarray, primary screen, cell lysate, human LULL1 lysate, 635/667 nm fluorescence (AID 1092).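 Note: probe is lysate of COS7 cells overexpressing human LULL1; score merges per-feature 667 nm fluorescence with signal-to-noise.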 As to conditions: hLULL1 lysate binding, 635 nm fluorescence, higher = more signal.
Test [6] in a line: E. coli growth modulation, two-sided OD650, primary screen, E. coli filamentation project, strain DRC41, 24 h (AID 1093).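 Note: MC1000 strain lacking acrAB efflux and sulA so SOS filamentation is blocked; test concentration not given here.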 As to conditions: OD650, 24 h, higher = more signal, called active from +8 up or from −8 down.
A short description of test [7]: small-molecule microarray binders of probe aLefty2, primary screen, biochemical, biotinylated probe, 635/667 nm fluorescence (AID 1094).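 Note: score merges spot fluorescence near 667 nm with spot signal-to-noise ratio.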 As to conditions: higher = more signal.
Test [8] concerns Noggin (protein binding on small-molecule microarray). In words: Noggin binders on small-molecule microarray, primary screen, biochemical, 635/667 nm fluorescence (AID 1095).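 Note: score merges 667 nm feature fluorescence with signal to noise over triplicate slides.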 The conditions noted are these: 635 nm fluorescence, higher = more signal.
Test [9] deals with Neurogenic locus notch homolog protein 3 (Homo sapiens) (UniProt Q9UM47). In words: NOTCH3 binders on small-molecule microarray, primary screen, biochemical, 635/667 nm fluorescence (AID 1096). As to conditions: NOTCH3 binding, 635 nm fluorescence, higher = more signal.
A short description of test [10]: small-molecule microarray binders of probe aEGFR, primary screen, biochemical, biotinylated probe, 635/667 nm fluorescence (AID 1097).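 Note: probe is a biotinylated anti-EGFR antibody binding compounds printed on slides; score combines fluorescence near 667 nm and signal to noise of each spot.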 As to conditions: higher = more signal.
Test [11] has as its system Plasmodium falciparum Sir2 (PF13_0152, Sir2A). Description: pfSir2 binders on small-molecule microarrays, primary screen, biochemical, small-molecule microarray, 635 nm fluorescence (AID 1098).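 Note: score merges spot fluorescence intensity with its signal-to-noise ratio.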 The conditions noted are these: small-molecule microarray binding, fluorescence 635 nm; higher = more signal.
Test [12] can be described thus: small-molecule microarray binders of probe aDKK1, primary screen, biochemical, biotinylated probe, 635/667 nm fluorescence (AID 1099).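 Note: score merges 667nm spot fluorescence with signal to noise across triplicate slides; reference of the scale not given here.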 As to conditions: higher = more signal.
Test [13] in a line: small-molecule microarray binders of probe aCHRDL2, primary screen, biochemical, biotinylated probe, 635/667 nm fluorescence (AID 1100). As to conditions: higher = more signal.
The nature of test [14]: splicing luciferase reporter signal modulators, primary screen, spliceosome inhibition project, cell-based, HEK293, splice +/- reporter (AID 1101).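 Note: HEK293 cells carrying a splicing-competent luciferase reporter gene; test concentration not given here.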 As to conditions: luminescence, 24 h, higher = more signal, called active from +8 up or from −8 down. Background: A reporter such as luciferase makes a cellular process visible.
Test [15] addresses Fibroblast growth factor 10 (Homo sapiens) (UniProt O15520). In words: FGF10 binders on small-molecule microarrays, primary screen, biochemical, small-molecule microarray, 635 nm fluorescence (AID 1102). The conditions noted are these: FGF10 binding, fluorescence 635 nm, higher = more signal.
Test [16] deals with glycogen synthase kinase-3 (GSK3A per assay name; protocol says GSK3B). Description: GSK3 binders on small-molecule microarrays, primary screen, biochemical, small-molecule microarray, 635 nm fluorescence, GSK3A (AID 1103). Note: the record names both GSK3A and GSK3B. The conditions noted are these: small-molecule microarray binding, fluorescence 635 nm; higher = more signal.
Test [17] addresses Epidermal growth factor receptor (Homo sapiens) (UniProt P00533). Description: EGFR binders on small-molecule microarrays, primary screen, biochemical, small-molecule microarray, 635 nm fluorescence (AID 1104).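 Note: score merges 667 nm emission intensity with spot signal to noise over triplicate slides.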 As to conditions: EGFR binding, higher = more signal.
Test [18] has as its target Follistatin-related protein 3 (Homo sapiens) (UniProt O95633). Description: FSTL3 binders on small-molecule microarrays, primary screen, biochemical, small-molecule microarray, 635 nm fluorescence (AID 1105).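 Note: score merges emission near 667 nm and signal to noise per printed spot across three slides.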 The conditions noted are these: FSTL3 binding, higher = more signal.
The target in test [19] is Dickkopf-related protein 1 (Homo sapiens) (UniProt O94907). Description: DKK1 binders on small-molecule microarrays, primary screen, biochemical, small-molecule microarray, 635 nm fluorescence scan (AID 1106).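 Note: score merges emission near 667 nm with signal to noise over three replicate slides.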 The conditions noted are these: DKK1 binding, higher = more signal.
The subject of test [20] is Inhibin beta A chain (activin A). In words: INHBA (activin A) binders on microarrays, primary screen, biochemical, small-molecule microarray, 635 nm fluorescence scan (AID 1107).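 Note: mouse activin A protein probed at 4.33 µg/mL on printed slides; score merges bound-protein fluorescence near 667 nm with spot signal-to-noise.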 The conditions noted are these: small-molecule microarray binding, higher = more signal.

Dickkopf-related protein 1 (Homo sapiens), sequence (O94907 whole entry, looked up): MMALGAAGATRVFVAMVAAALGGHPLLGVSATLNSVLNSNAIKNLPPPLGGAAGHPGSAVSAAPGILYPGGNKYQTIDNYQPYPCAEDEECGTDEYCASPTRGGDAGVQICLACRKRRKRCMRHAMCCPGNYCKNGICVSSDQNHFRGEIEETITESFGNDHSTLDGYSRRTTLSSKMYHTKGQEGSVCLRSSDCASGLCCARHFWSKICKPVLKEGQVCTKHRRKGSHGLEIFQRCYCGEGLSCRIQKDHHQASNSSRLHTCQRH
Torsin-1A-interacting protein 2 (Homo sapiens), sequence (Q8NFQ8 whole entry, looked up): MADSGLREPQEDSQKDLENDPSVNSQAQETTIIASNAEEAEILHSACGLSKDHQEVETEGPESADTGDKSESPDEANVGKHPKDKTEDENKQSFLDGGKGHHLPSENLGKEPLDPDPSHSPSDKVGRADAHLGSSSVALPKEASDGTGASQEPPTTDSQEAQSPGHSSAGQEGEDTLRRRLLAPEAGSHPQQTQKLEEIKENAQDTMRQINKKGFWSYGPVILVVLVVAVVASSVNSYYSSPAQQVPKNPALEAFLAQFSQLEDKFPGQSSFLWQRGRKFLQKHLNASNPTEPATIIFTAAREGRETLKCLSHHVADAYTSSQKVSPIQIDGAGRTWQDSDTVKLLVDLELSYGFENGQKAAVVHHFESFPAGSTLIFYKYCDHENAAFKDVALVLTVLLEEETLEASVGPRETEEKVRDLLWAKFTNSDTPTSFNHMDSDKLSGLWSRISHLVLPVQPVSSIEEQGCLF
Neurogenic locus notch homolog protein 3 (Homo sapiens), sequence (Q9UM47 whole entry, looked up): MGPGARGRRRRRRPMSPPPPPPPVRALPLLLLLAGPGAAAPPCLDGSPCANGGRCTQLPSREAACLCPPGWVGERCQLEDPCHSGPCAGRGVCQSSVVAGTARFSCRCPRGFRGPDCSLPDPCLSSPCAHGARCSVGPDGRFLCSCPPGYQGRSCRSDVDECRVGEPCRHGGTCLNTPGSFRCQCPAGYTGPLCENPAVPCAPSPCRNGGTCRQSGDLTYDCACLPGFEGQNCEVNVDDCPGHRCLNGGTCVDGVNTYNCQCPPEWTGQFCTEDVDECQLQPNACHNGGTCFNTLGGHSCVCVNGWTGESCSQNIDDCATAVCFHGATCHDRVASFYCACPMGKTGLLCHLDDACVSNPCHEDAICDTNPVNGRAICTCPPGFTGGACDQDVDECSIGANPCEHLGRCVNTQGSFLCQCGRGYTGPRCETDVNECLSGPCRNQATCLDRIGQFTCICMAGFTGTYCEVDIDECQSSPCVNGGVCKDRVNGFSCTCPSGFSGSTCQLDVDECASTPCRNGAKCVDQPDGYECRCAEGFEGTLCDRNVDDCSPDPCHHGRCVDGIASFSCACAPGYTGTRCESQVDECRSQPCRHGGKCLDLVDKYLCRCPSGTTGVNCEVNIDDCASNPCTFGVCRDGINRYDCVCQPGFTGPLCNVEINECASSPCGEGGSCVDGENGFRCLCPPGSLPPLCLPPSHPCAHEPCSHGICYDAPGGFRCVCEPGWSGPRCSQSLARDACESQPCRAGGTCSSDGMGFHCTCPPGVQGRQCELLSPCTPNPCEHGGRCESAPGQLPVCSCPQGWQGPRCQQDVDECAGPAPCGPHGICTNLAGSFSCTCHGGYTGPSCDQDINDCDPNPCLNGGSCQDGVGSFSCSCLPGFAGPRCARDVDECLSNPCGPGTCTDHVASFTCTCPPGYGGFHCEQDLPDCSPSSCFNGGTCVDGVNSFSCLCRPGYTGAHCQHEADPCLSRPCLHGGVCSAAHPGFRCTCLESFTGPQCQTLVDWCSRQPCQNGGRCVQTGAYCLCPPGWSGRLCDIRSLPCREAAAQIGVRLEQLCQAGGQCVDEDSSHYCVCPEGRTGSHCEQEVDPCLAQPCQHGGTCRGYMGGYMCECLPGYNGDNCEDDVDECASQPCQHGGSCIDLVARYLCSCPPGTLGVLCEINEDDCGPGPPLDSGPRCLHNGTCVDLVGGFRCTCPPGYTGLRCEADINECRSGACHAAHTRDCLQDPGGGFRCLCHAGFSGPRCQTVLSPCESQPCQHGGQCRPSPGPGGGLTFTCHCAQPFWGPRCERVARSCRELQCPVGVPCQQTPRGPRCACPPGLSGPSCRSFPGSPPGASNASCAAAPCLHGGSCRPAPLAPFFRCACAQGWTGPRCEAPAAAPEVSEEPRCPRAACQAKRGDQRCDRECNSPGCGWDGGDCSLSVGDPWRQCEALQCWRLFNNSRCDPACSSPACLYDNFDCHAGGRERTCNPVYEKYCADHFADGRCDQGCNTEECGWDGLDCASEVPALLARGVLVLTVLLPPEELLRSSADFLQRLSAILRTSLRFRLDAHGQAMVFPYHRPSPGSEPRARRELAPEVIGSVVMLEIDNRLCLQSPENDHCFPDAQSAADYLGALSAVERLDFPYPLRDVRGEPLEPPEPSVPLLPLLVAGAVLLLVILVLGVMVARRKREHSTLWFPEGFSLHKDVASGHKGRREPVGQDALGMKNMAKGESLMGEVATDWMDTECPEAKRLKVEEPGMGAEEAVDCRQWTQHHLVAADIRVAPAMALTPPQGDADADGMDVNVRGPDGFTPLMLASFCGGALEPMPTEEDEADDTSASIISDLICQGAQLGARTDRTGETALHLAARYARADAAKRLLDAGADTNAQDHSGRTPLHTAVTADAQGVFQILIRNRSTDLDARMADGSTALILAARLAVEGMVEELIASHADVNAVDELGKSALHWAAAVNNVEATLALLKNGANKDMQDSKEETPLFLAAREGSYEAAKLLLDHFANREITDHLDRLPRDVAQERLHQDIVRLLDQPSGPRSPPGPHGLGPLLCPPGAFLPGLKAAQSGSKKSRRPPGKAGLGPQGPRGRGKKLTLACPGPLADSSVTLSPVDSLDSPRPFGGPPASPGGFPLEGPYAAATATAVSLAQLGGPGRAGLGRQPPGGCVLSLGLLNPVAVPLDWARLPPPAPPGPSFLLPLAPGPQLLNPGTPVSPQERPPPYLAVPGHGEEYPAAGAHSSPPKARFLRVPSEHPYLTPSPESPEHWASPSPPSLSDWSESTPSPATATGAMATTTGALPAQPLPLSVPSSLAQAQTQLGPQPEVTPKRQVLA
Fibroblast growth factor 10 (Homo sapiens), sequence (O15520 whole entry, looked up): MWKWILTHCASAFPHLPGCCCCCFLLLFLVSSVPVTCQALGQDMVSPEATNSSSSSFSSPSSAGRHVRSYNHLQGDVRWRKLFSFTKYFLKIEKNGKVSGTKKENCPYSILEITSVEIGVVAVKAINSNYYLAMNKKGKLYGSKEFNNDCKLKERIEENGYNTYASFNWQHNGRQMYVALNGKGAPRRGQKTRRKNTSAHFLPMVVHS
Follistatin-related protein 3 (Homo sapiens), sequence (O95633 whole entry, looked up): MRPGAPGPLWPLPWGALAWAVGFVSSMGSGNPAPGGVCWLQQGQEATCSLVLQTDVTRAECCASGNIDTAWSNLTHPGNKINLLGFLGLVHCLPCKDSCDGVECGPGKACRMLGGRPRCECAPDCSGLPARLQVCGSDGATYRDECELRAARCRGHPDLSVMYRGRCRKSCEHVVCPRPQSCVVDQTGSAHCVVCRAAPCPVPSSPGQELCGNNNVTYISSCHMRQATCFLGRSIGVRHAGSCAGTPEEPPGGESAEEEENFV
Epidermal growth factor receptor (Homo sapiens), sequence (P00533 whole entry, looked up): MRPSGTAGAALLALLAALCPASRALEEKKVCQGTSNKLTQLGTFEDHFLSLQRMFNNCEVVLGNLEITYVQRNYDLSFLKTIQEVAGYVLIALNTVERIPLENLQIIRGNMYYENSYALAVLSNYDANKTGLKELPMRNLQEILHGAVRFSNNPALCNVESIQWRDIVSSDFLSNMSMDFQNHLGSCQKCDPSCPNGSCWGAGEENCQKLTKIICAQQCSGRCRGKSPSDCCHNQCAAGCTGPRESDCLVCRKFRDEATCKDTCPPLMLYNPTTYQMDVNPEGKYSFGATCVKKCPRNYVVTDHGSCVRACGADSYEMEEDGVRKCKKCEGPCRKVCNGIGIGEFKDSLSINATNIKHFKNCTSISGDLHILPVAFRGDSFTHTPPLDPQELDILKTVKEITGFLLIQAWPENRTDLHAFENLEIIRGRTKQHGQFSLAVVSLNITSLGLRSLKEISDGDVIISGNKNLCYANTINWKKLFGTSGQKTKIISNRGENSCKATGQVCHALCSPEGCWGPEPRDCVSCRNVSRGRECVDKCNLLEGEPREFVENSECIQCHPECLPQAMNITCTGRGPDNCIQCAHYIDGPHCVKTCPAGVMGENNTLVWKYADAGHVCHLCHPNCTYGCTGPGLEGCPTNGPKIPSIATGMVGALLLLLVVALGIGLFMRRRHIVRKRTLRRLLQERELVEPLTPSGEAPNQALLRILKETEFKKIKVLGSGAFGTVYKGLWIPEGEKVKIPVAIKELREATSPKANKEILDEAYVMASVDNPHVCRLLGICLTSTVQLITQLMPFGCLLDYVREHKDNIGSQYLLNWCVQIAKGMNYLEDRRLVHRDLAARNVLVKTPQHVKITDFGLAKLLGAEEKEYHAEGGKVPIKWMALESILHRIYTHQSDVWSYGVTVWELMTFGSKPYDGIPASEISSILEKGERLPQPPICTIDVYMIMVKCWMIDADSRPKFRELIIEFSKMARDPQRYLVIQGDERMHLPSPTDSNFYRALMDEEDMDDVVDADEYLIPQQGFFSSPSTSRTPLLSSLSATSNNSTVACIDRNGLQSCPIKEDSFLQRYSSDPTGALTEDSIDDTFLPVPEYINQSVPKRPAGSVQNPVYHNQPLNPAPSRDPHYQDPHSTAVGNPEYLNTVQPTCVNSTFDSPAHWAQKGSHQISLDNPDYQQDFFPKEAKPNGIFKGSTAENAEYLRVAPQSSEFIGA

Consider `O=C(NN=C1C[C@@H](O)[C@@H](O)[C@@H]2[C@@H]3C(=O)N(C4CCCCC4)C(=O)[C@@H]3CC[C@@H]12)OCc1ccccc1`, for which the composite z-score in [1] was -0.492; in test [5] it was -0.181; in test [7], -0.372; in test [8], -0.248; in test [9], 0.256; in test [10] it was -0.0262. Also, the composite z-score is 0.174 in [11]; 0.261 in test [12]; 0.515 in test [13]; 0.0342 in test [15]; 0.0686 in test [16]; -0.0311 in [17]. Further, the composite z-score was 0.524 in [18], -0.0447 in test [19] and -0.347 in test [20]. The z-score in [2] was 0.313 (inactive); in test [3] it was -0.452 (inactive); in test [4], -0.157 (inactive); in test [6], 0.572 (inactive); in [14], 0.662 (inactive).

On to `C#CCCCON=C1C[C@@H](O)[C@@H](O)[C@@H]2[C@@H]3C(=O)N(Cc4ccccc4)C(=O)[C@@H]3CC[C@@H]12`, for which the composite z-score in test [1] was -0.526; in test [5] it was -0.569; in test [7], -0.0409; in test [8], 0.224; in [9], 0.0798; in test [10], -0.14. The composite z-score is -0.596 in test [11]; -0.0538 in test [12]; 0.0175 in [13]; -0.158 in test [15]; -0.287 in test [16]; 0.193 in [17]. In addition, the composite z-score is -0.016 in [18], -0.211 in test [19] and 0.359 in test [20]. Moreover, the z-score is -0.956 (inactive) in [2]; -0.351 (inactive) in test [3]; -1.61 (inactive) in test [4]; 0.49 (inactive) in test [6]; 0.351 (inactive) in test [14].

With `CCOC(=O)[C@H](CC(C)C)NC(=O)CCC1CC(OC(=O)NCc2cccc3ccccc23)CC2(CCCC(COC(=O)NCCC(C)C)O2)O1` (stereo not given in full), the composite z-score in [1] is 0.554; in test [5] it was 0.691; in test [7] it was -0.221; in test [8], 0.543; in test [9], 0.144; in test [10], 0.0031. Further, the composite z-score in test [11] was 1.49; in test [12], -0.203; in test [13] it was -0.196; in test [15], 0.335; in test [16] it was -0.229; in test [17], 0.59. Moreover, the figures for the composite z-score in [18], in test [19] and in test [20] were 0.728, 0.418 and 0.203, respectively. In addition, the z-score in test [2] was -3.9 (inactive); in [3], -2.7 (inactive); in test [4] it was -1.89 (inactive); in test [6], -0.77 (inactive); in [14] it was -2.95 (inactive).

As to `O=C1CCCC=C1C(O)CCOC(c1ccccc1)(c1ccccc1)c1ccccc1` (stereo not given), the composite z-score in test [1] is -0.758; in test [5], -0.626; in test [7] it was -0.186; in test [8], 0.547; in [9], 0.103; in test [10], -0.198. The composite z-score is -0.0236 in test [11]; -0.231 in test [12]; -0.15 in [13]; 0.0203 in test [15]; -0.388 in test [16]; -0.0225 in test [17]. Moreover, the composite z-score in test [18] was -0.108; in test [19], 0.335; in test [20], 0.874. Besides, the z-score in [2] is 0.162 (inactive); in [3] it was -1.92 (inactive); in test [4], 1.55 (inactive); in test [6], -0.0634 (inactive); in test [14] it was -0.0834 (inactive).

As for `C[C@H]1CC[C@H]2C(=O)OC(CO)CN2[C@@H]1c1ccc(Br)cc1` (stereo not given in full), the composite z-score in test [1] was 0.14; in test [5], -0.467; in test [7], -0.236; in [8], 0.0982; in test [9] it was -0.0249; in test [10], -0.145. The composite z-score in [11] was -0.273; in test [12] it was -0.28; in test [13], -0.0574; in test [15], 0.0323; in test [16], -0.536; in [17] it was 0.242. The composite z-score in test [18] is -0.34; in test [19] it was -0.241; in [20] it was 0.757. In addition, the z-score is -0.276 (inactive) in test [2]; -0.315 (inactive) in test [3]; 0.603 (inactive) in test [4]; 0.458 (inactive) in test [6]; -0.522 (inactive) in [14].
